This passage reports binding signal results from paper PMC7862700, “An all-to-all approach to the identification of sequence-specific readers for epigenetic DNA modifications on cytosine”.

What all share (assay): DAPPL (digital affinity profiling via proximity ligation, sequencing); 10 mM Tris-HCl pH 7.5, 50 mM NaCl, 1 mM DTT, 4% glycerol, room temperature, 30 min; GST-TFs on glutathione beads, 16-mer random dsDNA library, 0.1% formaldehyde crosslink after washing; high values mean tight binding
Common to all, as to details: protein: recombinant; tags: N-terminal GST; dsDNA, one strand shown

The target in one assay is T1, FLI1 (Homo sapiens, UniProt Q01543 1-452).
T1 sequence: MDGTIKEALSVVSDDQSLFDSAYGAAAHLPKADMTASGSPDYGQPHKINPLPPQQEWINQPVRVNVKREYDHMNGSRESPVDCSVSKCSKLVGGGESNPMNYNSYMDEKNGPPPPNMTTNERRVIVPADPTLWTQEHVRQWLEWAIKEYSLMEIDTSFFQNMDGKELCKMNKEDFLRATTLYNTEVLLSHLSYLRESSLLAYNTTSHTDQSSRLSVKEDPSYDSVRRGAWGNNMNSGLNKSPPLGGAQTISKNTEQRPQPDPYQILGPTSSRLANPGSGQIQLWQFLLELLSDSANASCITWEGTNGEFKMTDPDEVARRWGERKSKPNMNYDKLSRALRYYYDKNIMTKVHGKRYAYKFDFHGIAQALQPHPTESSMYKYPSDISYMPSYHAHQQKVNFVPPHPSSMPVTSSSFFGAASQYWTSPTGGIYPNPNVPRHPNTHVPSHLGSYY
The gist of the method:
(§1)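 Binding signal is given per hexamer as its read frequency for a factor divided by its frequency in the tag-only sample. GST-fused human transcription factors were expressed in yeast, captured on glutathione beads, barcoded with DNA and pooled with that sample, then incubated with 200 nmole of a 16-mer random double-stranded DNA library in Tris/NaCl/DTT/glycerol buffer for 30 min at room temperature. The pools were then washed, crosslinked, proximity-ligated, amplified by PCR and sequenced on an Illumina NextSeq500.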

The target in the next assay is T2, ELK1 (Homo sapiens, UniProt P19419 1-428).
T2 sequence: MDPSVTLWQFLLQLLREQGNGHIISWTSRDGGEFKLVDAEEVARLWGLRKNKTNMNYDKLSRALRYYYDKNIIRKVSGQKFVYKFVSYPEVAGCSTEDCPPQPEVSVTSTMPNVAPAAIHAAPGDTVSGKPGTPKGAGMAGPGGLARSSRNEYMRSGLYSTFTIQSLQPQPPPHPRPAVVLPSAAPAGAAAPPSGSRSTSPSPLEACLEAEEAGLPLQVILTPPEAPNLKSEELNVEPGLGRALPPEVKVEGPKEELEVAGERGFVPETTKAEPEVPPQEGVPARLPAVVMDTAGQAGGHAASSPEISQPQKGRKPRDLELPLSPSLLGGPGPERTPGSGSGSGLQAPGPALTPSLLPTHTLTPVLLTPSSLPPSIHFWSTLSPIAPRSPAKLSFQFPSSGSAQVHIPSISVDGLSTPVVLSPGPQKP
The essentials: as §1

The next assay deals with T3, GABPA (Homo sapiens, UniProt Q06546 1-454).
T3 sequence: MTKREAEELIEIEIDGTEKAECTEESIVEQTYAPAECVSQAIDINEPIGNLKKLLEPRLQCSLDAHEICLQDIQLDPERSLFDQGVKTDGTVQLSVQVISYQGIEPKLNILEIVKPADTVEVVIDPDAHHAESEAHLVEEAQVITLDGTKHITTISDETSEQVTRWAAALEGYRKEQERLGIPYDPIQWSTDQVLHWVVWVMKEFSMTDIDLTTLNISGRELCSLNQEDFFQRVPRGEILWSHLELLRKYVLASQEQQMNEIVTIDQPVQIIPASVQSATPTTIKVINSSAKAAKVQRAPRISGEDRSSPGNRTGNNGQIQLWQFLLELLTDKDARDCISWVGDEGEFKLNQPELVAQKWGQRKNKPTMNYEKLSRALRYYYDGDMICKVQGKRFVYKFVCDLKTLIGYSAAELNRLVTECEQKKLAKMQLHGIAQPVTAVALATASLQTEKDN
The essentials:
as §1

Another assay addresses T4, ERG (Homo sapiens, UniProt P11308 1-479).
T4 sequence: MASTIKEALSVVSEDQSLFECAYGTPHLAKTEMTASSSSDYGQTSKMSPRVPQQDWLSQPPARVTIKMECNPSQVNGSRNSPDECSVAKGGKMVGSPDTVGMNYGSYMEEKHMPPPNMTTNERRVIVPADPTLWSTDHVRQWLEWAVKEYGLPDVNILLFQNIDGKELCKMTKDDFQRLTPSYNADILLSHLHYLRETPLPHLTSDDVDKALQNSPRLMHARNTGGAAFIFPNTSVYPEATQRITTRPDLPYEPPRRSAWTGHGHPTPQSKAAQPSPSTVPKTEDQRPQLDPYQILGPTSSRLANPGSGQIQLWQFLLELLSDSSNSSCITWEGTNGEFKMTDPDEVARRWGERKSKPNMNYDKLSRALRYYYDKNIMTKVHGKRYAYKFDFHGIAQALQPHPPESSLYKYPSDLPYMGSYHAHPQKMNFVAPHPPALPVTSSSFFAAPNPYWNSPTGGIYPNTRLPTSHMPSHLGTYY
The gist of the method:
as §1

A further assay deals with ELF1 (Homo sapiens, UniProt P32519 1-619). The gist of the method:
as §1

A further assay concerns the target T5, EHF (Homo sapiens, UniProt Q9NZC4 1-300).
T5 sequence: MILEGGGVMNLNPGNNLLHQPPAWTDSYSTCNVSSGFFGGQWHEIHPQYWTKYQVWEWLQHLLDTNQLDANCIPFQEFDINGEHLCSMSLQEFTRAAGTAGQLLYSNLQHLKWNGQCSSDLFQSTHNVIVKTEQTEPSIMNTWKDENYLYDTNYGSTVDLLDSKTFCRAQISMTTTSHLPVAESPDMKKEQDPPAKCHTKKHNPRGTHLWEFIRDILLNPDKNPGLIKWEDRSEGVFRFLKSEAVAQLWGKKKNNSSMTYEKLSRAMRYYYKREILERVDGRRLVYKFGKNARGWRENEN
The gist of the method: as §1

The target of another assay is SPI1 (Homo sapiens, UniProt P17947 1-270). The gist of the method: as §1
Another assay deals with SPIB (Homo sapiens, UniProt Q01892 1-262). The gist of the method:
as §1

A further assay concerns the target T6, ELK3 (Homo sapiens, UniProt P41970 1-407).
T6 sequence: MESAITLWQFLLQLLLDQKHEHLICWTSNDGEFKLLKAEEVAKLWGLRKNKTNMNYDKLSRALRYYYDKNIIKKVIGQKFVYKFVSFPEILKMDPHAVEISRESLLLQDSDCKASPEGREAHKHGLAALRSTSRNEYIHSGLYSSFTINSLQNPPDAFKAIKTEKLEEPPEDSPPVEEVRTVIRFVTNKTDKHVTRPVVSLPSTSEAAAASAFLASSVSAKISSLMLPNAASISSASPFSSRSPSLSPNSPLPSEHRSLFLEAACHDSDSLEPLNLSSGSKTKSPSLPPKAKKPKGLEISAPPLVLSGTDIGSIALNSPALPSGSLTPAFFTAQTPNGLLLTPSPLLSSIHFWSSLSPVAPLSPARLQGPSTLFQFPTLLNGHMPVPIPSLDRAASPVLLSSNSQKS
The essentials: as §1

A further assay concerns the target T7, FEV (Homo sapiens, UniProt Q99581 1-238).
T7 sequence: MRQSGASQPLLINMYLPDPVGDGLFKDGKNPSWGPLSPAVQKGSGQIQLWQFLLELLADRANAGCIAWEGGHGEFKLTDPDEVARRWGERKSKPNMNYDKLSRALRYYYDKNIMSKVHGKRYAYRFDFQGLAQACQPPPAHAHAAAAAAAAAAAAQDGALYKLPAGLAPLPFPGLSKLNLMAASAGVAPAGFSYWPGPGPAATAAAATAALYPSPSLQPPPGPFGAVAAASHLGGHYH
The gist of the method: as §1

A further assay deals with ETV5 (Homo sapiens, UniProt P41161 1-510). The essentials: as §1
ETV5, sequence (P41161 whole entry): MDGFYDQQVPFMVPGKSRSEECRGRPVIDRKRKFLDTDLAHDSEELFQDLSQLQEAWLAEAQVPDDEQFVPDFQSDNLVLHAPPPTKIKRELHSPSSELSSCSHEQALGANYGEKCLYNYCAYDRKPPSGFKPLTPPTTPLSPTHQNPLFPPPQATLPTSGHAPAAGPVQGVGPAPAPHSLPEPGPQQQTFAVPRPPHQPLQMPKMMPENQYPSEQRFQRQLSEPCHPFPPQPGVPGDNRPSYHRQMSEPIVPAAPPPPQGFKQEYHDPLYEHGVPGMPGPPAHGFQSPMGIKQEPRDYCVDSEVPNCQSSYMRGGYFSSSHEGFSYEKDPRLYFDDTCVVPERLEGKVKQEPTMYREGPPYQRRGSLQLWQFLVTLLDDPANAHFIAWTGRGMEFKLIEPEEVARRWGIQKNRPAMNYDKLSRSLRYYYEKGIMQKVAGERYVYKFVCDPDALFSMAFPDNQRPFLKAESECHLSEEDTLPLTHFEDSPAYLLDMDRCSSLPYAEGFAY
Another assay concerns the target T8, SPIC (Homo sapiens, UniProt Q8N5J4 1-248).
T8 sequence: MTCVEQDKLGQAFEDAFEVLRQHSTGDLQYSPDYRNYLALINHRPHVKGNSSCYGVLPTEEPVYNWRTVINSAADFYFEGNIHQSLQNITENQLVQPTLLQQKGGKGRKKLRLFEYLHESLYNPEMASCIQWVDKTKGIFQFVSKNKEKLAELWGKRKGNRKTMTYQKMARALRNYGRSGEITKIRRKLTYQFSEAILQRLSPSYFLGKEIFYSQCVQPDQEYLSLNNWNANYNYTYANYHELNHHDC
The essentials: as §1

The target in another assay is ELF4 (Homo sapiens, UniProt Q99607 1-663). The gist of the method:
as §1

The target of the next assay is T9, ELK4 (Homo sapiens, UniProt P28324-2 1-405).
T9 sequence: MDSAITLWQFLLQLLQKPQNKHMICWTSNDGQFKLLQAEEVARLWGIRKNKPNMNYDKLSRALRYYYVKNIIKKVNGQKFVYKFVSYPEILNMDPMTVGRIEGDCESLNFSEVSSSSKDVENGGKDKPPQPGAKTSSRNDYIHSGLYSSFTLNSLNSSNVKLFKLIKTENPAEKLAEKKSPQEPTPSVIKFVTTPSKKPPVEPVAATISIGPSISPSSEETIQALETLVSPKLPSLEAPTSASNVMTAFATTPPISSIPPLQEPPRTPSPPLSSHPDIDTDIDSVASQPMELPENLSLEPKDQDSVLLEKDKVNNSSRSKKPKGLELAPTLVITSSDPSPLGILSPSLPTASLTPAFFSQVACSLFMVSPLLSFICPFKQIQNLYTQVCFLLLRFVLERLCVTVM
The gist of the method: as §1

The next assay concerns the target T10, ETV2 (Homo sapiens, UniProt O00321 1-342).
T10 sequence: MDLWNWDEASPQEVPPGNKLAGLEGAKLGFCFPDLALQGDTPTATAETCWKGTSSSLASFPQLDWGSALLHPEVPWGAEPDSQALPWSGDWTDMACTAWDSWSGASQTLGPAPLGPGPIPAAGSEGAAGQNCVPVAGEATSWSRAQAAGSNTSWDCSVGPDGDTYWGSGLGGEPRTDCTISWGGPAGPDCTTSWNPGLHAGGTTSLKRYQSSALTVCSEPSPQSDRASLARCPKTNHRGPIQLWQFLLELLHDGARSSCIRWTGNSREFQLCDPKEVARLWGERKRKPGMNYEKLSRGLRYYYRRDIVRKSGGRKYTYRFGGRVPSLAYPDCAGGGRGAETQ
The essentials: as §1

For a further assay, the target named is T11, ELF3 (Homo sapiens, UniProt P78545 1-371).
T11 sequence: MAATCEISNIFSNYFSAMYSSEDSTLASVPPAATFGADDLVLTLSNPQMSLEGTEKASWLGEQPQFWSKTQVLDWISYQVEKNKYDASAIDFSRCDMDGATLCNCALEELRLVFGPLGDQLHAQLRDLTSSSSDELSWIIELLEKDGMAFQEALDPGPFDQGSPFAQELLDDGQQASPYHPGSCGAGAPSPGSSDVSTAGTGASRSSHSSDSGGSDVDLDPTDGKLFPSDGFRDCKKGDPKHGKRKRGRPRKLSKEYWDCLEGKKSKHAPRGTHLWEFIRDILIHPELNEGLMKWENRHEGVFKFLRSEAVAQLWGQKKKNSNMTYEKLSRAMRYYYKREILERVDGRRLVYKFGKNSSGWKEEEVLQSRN
The essentials: as §1

In the next assay the target is CRX (Homo sapiens, UniProt O43186 1-299). The essentials: as §1
CRX, sequence (O43186 whole entry): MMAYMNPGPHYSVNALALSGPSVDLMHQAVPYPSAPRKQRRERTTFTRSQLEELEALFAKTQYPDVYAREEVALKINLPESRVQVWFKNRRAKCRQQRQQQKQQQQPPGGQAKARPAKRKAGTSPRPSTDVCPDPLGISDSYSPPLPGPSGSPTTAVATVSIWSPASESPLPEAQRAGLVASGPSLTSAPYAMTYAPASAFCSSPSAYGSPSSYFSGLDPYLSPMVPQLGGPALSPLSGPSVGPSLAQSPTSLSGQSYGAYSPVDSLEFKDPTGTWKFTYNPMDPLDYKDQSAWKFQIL
In the next assay the target is ETV1 (Homo sapiens, UniProt P50549 1-477). The gist of the method: as §1
ETV1, sequence (P50549 whole entry): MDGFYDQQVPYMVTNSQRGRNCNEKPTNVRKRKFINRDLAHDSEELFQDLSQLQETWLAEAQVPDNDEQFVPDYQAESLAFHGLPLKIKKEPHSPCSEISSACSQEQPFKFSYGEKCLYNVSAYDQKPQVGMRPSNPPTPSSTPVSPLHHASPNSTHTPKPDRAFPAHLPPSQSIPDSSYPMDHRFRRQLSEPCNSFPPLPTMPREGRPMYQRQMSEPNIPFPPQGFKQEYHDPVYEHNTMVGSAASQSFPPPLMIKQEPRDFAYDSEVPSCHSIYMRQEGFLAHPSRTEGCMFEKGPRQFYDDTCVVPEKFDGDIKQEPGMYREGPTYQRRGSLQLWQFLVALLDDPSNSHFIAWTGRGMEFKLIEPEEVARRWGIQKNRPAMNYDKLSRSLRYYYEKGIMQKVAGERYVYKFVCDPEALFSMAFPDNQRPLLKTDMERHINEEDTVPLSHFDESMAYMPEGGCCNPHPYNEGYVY

ELF4, sequence (Q99607 whole entry): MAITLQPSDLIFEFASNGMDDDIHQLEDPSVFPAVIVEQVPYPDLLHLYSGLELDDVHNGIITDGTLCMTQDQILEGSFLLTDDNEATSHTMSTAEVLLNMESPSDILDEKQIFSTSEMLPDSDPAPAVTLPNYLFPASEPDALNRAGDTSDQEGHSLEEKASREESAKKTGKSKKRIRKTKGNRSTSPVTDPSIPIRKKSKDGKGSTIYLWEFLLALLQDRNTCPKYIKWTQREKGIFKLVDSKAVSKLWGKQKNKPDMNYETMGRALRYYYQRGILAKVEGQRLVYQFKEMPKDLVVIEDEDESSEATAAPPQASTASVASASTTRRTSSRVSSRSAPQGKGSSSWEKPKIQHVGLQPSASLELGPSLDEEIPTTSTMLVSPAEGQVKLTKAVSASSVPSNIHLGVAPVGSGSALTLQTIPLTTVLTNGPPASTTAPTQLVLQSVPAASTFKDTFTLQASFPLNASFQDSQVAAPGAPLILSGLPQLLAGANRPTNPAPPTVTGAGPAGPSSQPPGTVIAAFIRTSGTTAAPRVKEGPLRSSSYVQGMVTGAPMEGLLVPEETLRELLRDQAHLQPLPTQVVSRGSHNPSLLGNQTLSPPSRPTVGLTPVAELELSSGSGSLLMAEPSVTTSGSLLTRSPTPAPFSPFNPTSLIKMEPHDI
SPIB, sequence (Q01892 whole entry): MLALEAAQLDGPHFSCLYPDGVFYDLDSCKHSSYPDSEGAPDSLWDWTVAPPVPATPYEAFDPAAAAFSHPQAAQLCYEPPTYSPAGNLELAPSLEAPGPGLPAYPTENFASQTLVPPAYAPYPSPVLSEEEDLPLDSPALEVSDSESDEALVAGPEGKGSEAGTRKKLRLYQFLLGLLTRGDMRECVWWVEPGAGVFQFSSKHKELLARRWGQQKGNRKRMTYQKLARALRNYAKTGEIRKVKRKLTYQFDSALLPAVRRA
ELF1, sequence (P32519 whole entry): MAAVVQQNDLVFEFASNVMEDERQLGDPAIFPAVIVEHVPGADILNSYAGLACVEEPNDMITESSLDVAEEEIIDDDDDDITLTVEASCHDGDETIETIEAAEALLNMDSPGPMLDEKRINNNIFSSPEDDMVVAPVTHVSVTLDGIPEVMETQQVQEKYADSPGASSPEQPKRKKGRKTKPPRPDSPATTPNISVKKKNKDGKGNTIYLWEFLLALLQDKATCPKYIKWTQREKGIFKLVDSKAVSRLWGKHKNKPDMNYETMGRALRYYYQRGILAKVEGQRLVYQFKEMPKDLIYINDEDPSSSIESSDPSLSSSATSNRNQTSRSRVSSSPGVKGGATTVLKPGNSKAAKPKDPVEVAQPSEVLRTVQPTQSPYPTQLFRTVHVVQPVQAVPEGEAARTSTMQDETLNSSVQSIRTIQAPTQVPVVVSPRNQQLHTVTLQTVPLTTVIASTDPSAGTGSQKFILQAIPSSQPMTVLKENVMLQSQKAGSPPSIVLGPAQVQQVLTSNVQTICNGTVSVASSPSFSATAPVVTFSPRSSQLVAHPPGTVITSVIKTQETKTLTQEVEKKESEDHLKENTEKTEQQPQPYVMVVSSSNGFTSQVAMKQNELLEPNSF

ACCGCC: the binding signal with FLI1 was 1.38 fold enrichment (6-mer frequency, TF over GST control); with ELK1, 1.23 fold enrichment (6-mer frequency, TF over GST control); in the assay with GABPA, 1.35 fold enrichment (6-mer frequency, TF over GST control); in the assay with ERG, 1.27 fold enrichment (6-mer frequency, TF over GST control); in the assay with ELF1 it was 1.29 fold enrichment (6-mer frequency, TF over GST control); with EHF it was 1.36 fold enrichment (6-mer frequency, TF over GST control). Further, the binding signal was 1.19 fold enrichment (6-mer frequency, TF over GST control) with SPI1; 1.13 fold enrichment (6-mer frequency, TF over GST control) in the assay with SPIB; 1.3 fold enrichment (6-mer frequency, TF over GST control) with ELK3; 1.32 fold enrichment (6-mer frequency, TF over GST control) in the assay with FEV; 1.23 fold enrichment (6-mer frequency, TF over GST control) in the assay with ETV5; 1.16 fold enrichment (6-mer frequency, TF over GST control) with SPIC. The binding signal in the assay with ELF4 was 1.38 fold enrichment (6-mer frequency, TF over GST control); in the assay with ELK4 it was 1.23 fold enrichment (6-mer frequency, TF over GST control); with ETV2 it was 1.13 fold enrichment (6-mer frequency, TF over GST control); in the assay with ELF3, 1.33 fold enrichment (6-mer frequency, TF over GST control); with CRX, 1.01 fold enrichment (6-mer frequency, TF over GST control); in the assay with ETV1, 1.05 fold enrichment (6-mer frequency, TF over GST control).

Take CTCAGT: the binding signal in the assay with FLI1 was 1.16 fold enrichment (6-mer frequency, TF over GST control); with ELK1, 1.21 fold enrichment (6-mer frequency, TF over GST control); with GABPA it was 1.2 fold enrichment (6-mer frequency, TF over GST control); with ERG, 1.13 fold enrichment (6-mer frequency, TF over GST control); in the assay with ELF1, 1.22 fold enrichment (6-mer frequency, TF over GST control); with EHF, 1.06 fold enrichment (6-mer frequency, TF over GST control). Further, the binding signal in the assay with SPI1 is 1.18 fold enrichment (6-mer frequency, TF over GST control); with SPIB, 1.14 fold enrichment (6-mer frequency, TF over GST control); in the assay with ELK3, 1.24 fold enrichment (6-mer frequency, TF over GST control); with FEV it was 1.12 fold enrichment (6-mer frequency, TF over GST control); with ETV5, 1.14 fold enrichment (6-mer frequency, TF over GST control); with SPIC it was 1.24 fold enrichment (6-mer frequency, TF over GST control). In addition, the binding signal in the assay with ELF4 was 1.21 fold enrichment (6-mer frequency, TF over GST control); with ELK4, 1.19 fold enrichment (6-mer frequency, TF over GST control); with ETV2, 1.2 fold enrichment (6-mer frequency, TF over GST control); with ELF3, 1.35 fold enrichment (6-mer frequency, TF over GST control); with CRX, 1.08 fold enrichment (6-mer frequency, TF over GST control); with ETV1, 1.12 fold enrichment (6-mer frequency, TF over GST control).
